Values joined by “and” are separate entries in the source; they are usually repeats but may differ in a detail not shown here. Equal values may be shown once. Results filed as inconclusive are left out. Where a call stands in place of a potency, no number is given. Active and inactive are the calls of the source. The call rests on the fitted dose curve; in most records, active means well fitted curve in the direction sought with a large enough effect in the repeat runs; inconclusive means weak or mixed curves; inactive means no such curve, though single readings can be large; an effect the other way counts as inactive or inconclusive.
Potency means the concentration at half of the fitted maximal effect.

One test in a line: A CellTox Green Cytotoxicity Assay to monitor cytotoxicity in HEK293 cells - 40 hour (AID 1224871). Further: nearly all actives have a fitted effect of over 45% in size. Particulars: CellTox Green fluorescence; series mostly up to 76.8 µM. Summed up:
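Fluorescence intensity, read at 0, 8, 16, 24, 32 and 40 h of compound treatment, reflected dye binding to DNA of dead HEK293 cells; compounds (23 nL, DMSO) were added 5 h after plating cells with reagent.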
As for `CCC[CH2][Sn]([CH2]CCC)([O]C(C)=O)[O]C(C)=O`, the Potency is 0.278 µM (active).
`[F][Sn]([c]1ccccc1)([c]1ccccc1)[c]1ccccc1`: the Potency is 1.55 µM (active).
Regarding `CC(=O)[O-].CC(=O)[O-].O.O.[Zn+2]`, the Potency entry was “inactive”.
As for `CO/N=C(\C(=O)OC)c1ccccc1CO/N=C(\C)c1cccc(C(F)(F)F)c1`, the Potency is 6.92 µM (active).
For the compound `CNC(=O)/C=C(\C)OP(=O)(OC)OC`, the Potency entry was “inactive”.
For `Nc1nc(N)c(N)c(N)n1`, the Potency was 49.2 µM (active).
In the case of `O=C(NC(=O)c1ccccc1Cl)Nc1ccc(OC(F)(F)F)cc1`, the Potency entry is “inactive”.
Same read-out and setting: next, `CCC(C)Nc1c([N+](=O)[O-])cc(C(C)(C)C)cc1[N+](=O)[O-]` (stereo not given): “inactive”.
The same measure, in the same setting: in the case of `O=C(N[C@H]1N=C(c2ccccc2F)c2cccc3c2N(CC3)C1=O)c1cc2ccccc2[nH]1` it was “inactive”.
Consider `c1ccc2nc(N3CCNCC3)ccc2c1`, for which the Potency result was “inactive”.
`C[C@H]1[C@H](c2ccc(Cl)cc2)SC(=O)N1C(=O)NC1CCCCC1`: the Potency entry is “inactive”.
With `CC(C)(C)c1ccc(OP(=O)(Oc2ccccc2)Oc2ccccc2)cc1`, the Potency result is “inactive”.
Consider `Clc1ccc(C(c2ccc(Cl)cc2)C(Cl)Cl)cc1`, for which the Potency was 55.8 µM (active) and 49 µM (active).
For the compound `Oc1cccc(Cl)c1Cl`, the Potency result was “inactive”.
Turning to `Cc1c([N+](=O)[O-])c(C)c([N+](=O)[O-])c(C(C)(C)C)c1[N+](=O)[O-]`, the Potency result is “inactive”.
With `CCOC(=O)Cc1ccccc1`, the Potency entry is “inactive”.
For `CCC(OC(C)=O)C(CC(C)NC)(c1ccccc1)c1ccccc1` (stereo not given), the Potency is 62.2 µM (active).
On to `CCC(C)c1cccc(C(C)CC)c1O` (stereo not given), for which the Potency is 27.5 µM (active).
With `Nc1ccc(N=Nc2ccccc2)cc1`, the Potency result was “inactive”.
On to `CC1CN1` (stereo not given), for which the Potency entry was “inactive”.
`CC(=O)[O][Sn]([c]1ccccc1)([c]1ccccc1)[c]1ccccc1`: the Potency is 0.219 µM (active).
Still for that read-out and setting: next, `O.O.O.O.O.O.O.O=S(=O)([O-])[O-].[Co+2]`: “inactive”; `CC(C)N(C(=O)CCl)c1ccccc1`: “inactive”.
Take `CCCCCCC[CH2][Sn]([Cl])([Cl])[CH2]CCCCCCC`: the Potency result is “inactive”.
Turning to `S=C=NCCc1ccccc1`, the Potency was 43.7 µM (active).
For the compound `COP(=S)(NC(C)C)Oc1ccc(C)cc1[N+](=O)[O-]` (stereo not given), the Potency result is “inactive”.
Still for that read-out and setting: in the case of `CCCCCCCc1ccc(O)cc1` it was 43.6 µM (active); in that of `O=[N+]([O-])c1ccc(Cl)c(Cl)c1Cl`, 34.2 µM (active).
For the compound `CO/N=C(/C1=NOCCO1)c1ccccc1Oc1ncnc(Oc2ccccc2Cl)c1F`, the Potency result was “inactive”.
Still for that read-out and setting: in the case of `CN1CCc2cc3c(cc2C1O)OCO3` (stereo not given) it was “inactive”; in that of `ClC(Cl)C(Cl)(Cl)Cl`, “inactive”.

The next test in a line: qHTS RealTime-Glo MT Cell Viability Assay in HEK293 cells - 16 hour (AID 1224872). Further: nearly all actives have a fitted effect of over 50% in size. Particulars: RealTime-Glo luminescence; series mostly up to 76.8 µM. The method in brief:
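HEK293 cells seeded with NanoLuc/prosubstrate reagent, rested 5 h at 37 C, then dosed and kept at 37 C up to 40 h. Nonlytic real-time luminescence from viable cells read at 0, 8, 16, 24, 32 and 40 h.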
With `CCC[CH2][Sn]([CH2]CCC)([O]C(C)=O)[O]C(C)=O`, the Potency was 0.0879 µM (active).
Take `[F][Sn]([c]1ccccc1)([c]1ccccc1)[c]1ccccc1`: the Potency is 0.549 µM (active).
Turning to `CNC(=O)/C=C(\C)OP(=O)(OC)OC`, the Potency result is “inactive”.
The same measure, in the same setting: next, `Nc1nc(N)c(N)c(N)n1`: “inactive”; `Nc1ccccc1-c1ccccc1`: “inactive”; `c1ccc2nc(N3CCNCC3)ccc2c1`: “inactive”.
For `Clc1ccc(C(c2ccc(Cl)cc2)C(Cl)Cl)cc1`, the Potency was 44.4 µM (active) and 43.6 µM (active).
With `Cc1c([N+](=O)[O-])c(C)c([N+](=O)[O-])c(C(C)(C)C)c1[N+](=O)[O-]`, the Potency result is “inactive”.
Turning to `CCC(OC(C)=O)C(CC(C)NC)(c1ccccc1)c1ccccc1` (stereo not given), the Potency is 49.4 µM (active).
For `CCC(C)c1cccc(C(C)CC)c1O` (stereo not given), the Potency entry is “inactive”.
On to `CC1CN1` (stereo not given), for which the Potency entry was “inactive”.
Same read-out and setting: next, `C[C@]12CC[C@H]3[C@@H](CCC4=CC(=O)CC[C@@H]43)[C@@H]1CC[C@@H]2OC(=O)CCc1ccco1`: “inactive”; `O.O.O.O.O.O.O.O=S(=O)([O-])[O-].[Co+2]`: “inactive”; `O=[N+]([O-])C(Br)Br`: 55 µM (active).
As to `CCCCCCC[CH2][Sn]([Cl])([Cl])[CH2]CCCCCCC`, the Potency entry is “inactive”.
With `S=C=NCCc1ccccc1`, the Potency is 43.7 µM (active).
For the compound `Cc1c([N+](=O)[O-])cc2c(c1[N+](=O)[O-])C(C)(C)CC2(C)C`, the Potency result is “inactive”.
As for `COP(=S)(NC(C)C)Oc1ccc(C)cc1[N+](=O)[O-]` (stereo not given), the Potency entry was “inactive”.
`CCCCCCCc1ccc(O)cc1`: the Potency is 11 µM (active).
Take `O=[N+]([O-])c1ccc(Cl)c(Cl)c1Cl`: the Potency result is “inactive”.
On to `CO/N=C(/C1=NOCCO1)c1ccccc1Oc1ncnc(Oc2ccccc2Cl)c1F`, for which the Potency result is “inactive”.
Consider `ClC(Cl)C(Cl)(Cl)Cl`, for which the Potency entry was “inactive”.

The nature of another test: qHTS RealTime-Glo MT Cell Viability Assay in HepG2 cells - 8 hour (AID 1224873). Further: nearly all actives have a fitted effect of over 55% in size. Particulars: RealTime-Glo luminescence; series mostly up to 76.8 µM. The method in brief: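 HepG2 cells (600/well) mixed with RealTime-Glo MT reagent, settled 5 h at 37 C/5% CO2 before compound addition. Nonlytic NanoLuc luminescence from viable-cell prosubstrate reduction read repeatedly during 40 h treatment at 37 C.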
(In general: qHTS replaces the single test concentration by a dilution series.)
As for `CCC[CH2][Sn]([CH2]CCC)([O]C(C)=O)[O]C(C)=O`, the Potency result was “inactive”.
With `[F][Sn]([c]1ccccc1)([c]1ccccc1)[c]1ccccc1`, the Potency was 1.74 µM (active).
As to `CC(=O)[O-].CC(=O)[O-].O.O.[Zn+2]`, the Potency result is “inactive”.
Still for that read-out and setting: in the case of `CO/N=C(\C(=O)OC)c1ccccc1CO/N=C(\C)c1cccc(C(F)(F)F)c1` it was “inactive”; in that of `CNC(=O)/C=C(\C)OP(=O)(OC)OC`, “inactive”; in that of `Nc1nc(N)c(N)c(N)n1`, “inactive”.
Consider `Nc1ccccc1-c1ccccc1`, for which the Potency entry was “inactive”.
Take `O=S(=O)(NS(=O)(=O)C(F)(F)F)C(F)(F)F`: the Potency entry was “inactive”.
Consider `O=C(NC(=O)c1ccccc1Cl)Nc1ccc(OC(F)(F)F)cc1`, for which the Potency result was “inactive”.
On the same count and under the same terms, next, `CCC(C)Nc1c([N+](=O)[O-])cc(C(C)(C)C)cc1[N+](=O)[O-]` (stereo not given): “inactive”; `O=C(N[C@H]1N=C(c2ccccc2F)c2cccc3c2N(CC3)C1=O)c1cc2ccccc2[nH]1`: “inactive”; `c1ccc2nc(N3CCNCC3)ccc2c1`: “inactive”.
Turning to `CC(C)(C)c1ccc(OP(=O)(Oc2ccccc2)Oc2ccccc2)cc1`, the Potency entry is “inactive”.
As to `Clc1ccc(C(c2ccc(Cl)cc2)C(Cl)Cl)cc1`, the Potency result was “inactive”.
Same read-out and setting: in the case of `CC1=C2C[C@H]3[C@@H](CC=C4C[C@@H](O)CC[C@@]43C)[C@@H]2CC[C@]12O[C@@H]1C[C@H](C)CN[C@H]1[C@H]2C` it was “inactive”; in that of `Oc1cccc(Cl)c1Cl`, “inactive”.
`Cc1c([N+](=O)[O-])c(C)c([N+](=O)[O-])c(C(C)(C)C)c1[N+](=O)[O-]`: the Potency result is “inactive”.
For the compound `CCOC(=O)Cc1ccccc1`, the Potency result is “inactive”.
Regarding `CCC(C)c1cccc(C(C)CC)c1O` (stereo not given), the Potency result is “inactive”.
As for `Oc1ccc2[nH]cc(CCCCN3CC=C(c4ccccc4)CC3)c2c1`, the Potency entry is “inactive”.
For `CC1CN1` (stereo not given), the Potency result is “inactive”.
Consider `CC(=O)[O][Sn]([c]1ccccc1)([c]1ccccc1)[c]1ccccc1`, for which the Potency is 11 µM (active).
For `C[C@]12CC[C@H]3[C@@H](CCC4=CC(=O)CC[C@@H]43)[C@@H]1CC[C@@H]2OC(=O)CCc1ccco1`, the Potency entry is “inactive”.
As to `O=[N+]([O-])C(Br)Br`, the Potency entry is “inactive”.
Regarding `CCCCCCC[CH2][Sn]([Cl])([Cl])[CH2]CCCCCCC`, the Potency entry is “inactive”.
Consider `S=C=NCCc1ccccc1`, for which the Potency result is “inactive”.
Take `Cc1c([N+](=O)[O-])cc2c(c1[N+](=O)[O-])C(C)(C)CC2(C)C`: the Potency entry is “inactive”.
As for `COP(=S)(NC(C)C)Oc1ccc(C)cc1[N+](=O)[O-]` (stereo not given), the Potency result is “inactive”.
Regarding `O=[N+]([O-])c1ccc(Cl)c(Cl)c1Cl`, the Potency entry is “inactive”.
In the case of `CO/N=C(/C1=NOCCO1)c1ccccc1Oc1ncnc(Oc2ccccc2Cl)c1F`, the Potency entry was “inactive”.
In the case of `CN1CCc2cc3c(cc2C1O)OCO3` (stereo not given), the Potency result is “inactive”.
As to `ClC(Cl)C(Cl)(Cl)Cl`, the Potency result is “inactive”.
